# Columns and labels:
# PEG-3 [1] = target: PEG-3 (UniProt Q6IN02); experiment: inhibition of PEG-3 promoter-driven reporter – cell-based, HeLa, luciferase, CREF/GAPDH counter-screen panel, dose response (AID 624167); conditions: CREF/GAPDH counter-screens; HeLa PEG-Prom luciferase reporter, overnight, run 1, dose range 1, at 100 µM (top of the series) unless noted
# PEG-3 [2] = target: PEG-3 (UniProt Q6IN02); experiment: as above; conditions: CREF/GAPDH counter-screens; HeLa PEG-Prom luciferase reporter, overnight, run 2, dose range 1, at 100 µM (top of the series) unless noted
# PEG-3, sequence (Q6IN02 whole entry, looked up): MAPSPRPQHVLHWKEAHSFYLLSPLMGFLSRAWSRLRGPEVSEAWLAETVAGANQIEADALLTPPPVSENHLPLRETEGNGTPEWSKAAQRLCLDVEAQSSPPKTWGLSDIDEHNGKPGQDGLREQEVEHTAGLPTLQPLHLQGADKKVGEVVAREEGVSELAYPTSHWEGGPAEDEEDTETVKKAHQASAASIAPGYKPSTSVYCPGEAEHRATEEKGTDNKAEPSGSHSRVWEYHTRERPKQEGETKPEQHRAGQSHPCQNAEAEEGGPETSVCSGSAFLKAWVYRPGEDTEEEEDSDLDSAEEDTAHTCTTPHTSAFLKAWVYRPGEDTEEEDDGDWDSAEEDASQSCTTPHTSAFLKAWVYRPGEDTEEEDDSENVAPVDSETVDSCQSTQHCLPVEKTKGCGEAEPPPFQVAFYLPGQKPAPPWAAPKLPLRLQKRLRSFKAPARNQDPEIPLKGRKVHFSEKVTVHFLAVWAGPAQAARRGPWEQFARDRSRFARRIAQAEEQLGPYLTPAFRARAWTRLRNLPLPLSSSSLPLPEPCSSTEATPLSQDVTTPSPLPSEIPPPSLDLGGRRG
SMILES,inhibition (PEG-3 [1]) [%],inhibition (PEG-3 [2]) [%]
CCCOc1ccc(NC(=O)CC2C(=O)N(CC)C(=S)N2CCCN2CCN(Cc3ccccc3)CC2)cc1 (centres undefined),98.9,101
Cc1c(C(=O)Nc2ccc(S(=O)(=O)N(C)C3CCN(C)CC3)cc2)oc2c(Cl)cccc12,102,99.1
CC(C)CC(N)c1csc(NC(=O)Nc2ccccc2C(C)(C)C)n1 (centres undefined),102,101
CCC(=O)NC(c1cccs1)c1cc([N+](=O)[O-])c2cccnc2c1O (centres undefined),100,101
Oc1c(Cl)cc(Cl)c2cccnc12,80.8,80.6
O=C1CSC(=S)N1Cc1cccnc1,96.9,101
CCCn1c(=N)n(CC(=O)c2ccc(Cl)cc2)c2ccccc21,101,100
CC(C)CC(N)c1csc(Nc2ccc(C(=O)c3ccccc3)cc2)n1 (centres undefined),102,101
CN(C)CCNc1ccc2ncn3c4ccc(O)cc4c(=O)c1c23,101,99.7
C/C(=N\N=C(N)N)c1ccc(Cl)c(Cl)c1,102,101
c1ccc(CCCNCCCn2cnc3c(OCc4ccccc4)ncnc32)cc1,99.5,101
COc1ccc(CCNC(=O)C(=O)NCC2CCCN2S(=O)(=O)c2ccccc2)cc1OC (centres undefined),97.2,81.7
CN(C)CCNc1ccc2nnn3c4ccc(O)cc4c(=O)c1c23,102,98
CCN(CC)CCOc1ccc(/C(=C(/Cl)c2ccccc2)c2ccccc2)cc1,102,102
CCOC(=O)c1ccc2ncc(C(=O)OCC)c(NCCN(C)C)c2c1,73,77.3
c1ccc(C[C@H]2CNCCN2CCCCC2CCCCC2)cc1,102,101
Cc1ccc2[nH]c(=O)c(C3C(C#N)=C(N)Oc4c3ccc3cccnc43)cc2c1 (centres undefined),99.2,98.6
COc1ccc(C2NCCc3c2[nH]c2ccccc32)cc1COc1ccc(F)cc1 (centres undefined),98.9,101
COCC(C)n1c(C)cc(C(=O)COC(=O)c2cccn2C)c1C (centres undefined),75.2,83.3
CCCCN(C)CCNC(=O)c1cc(-c2cccnc2)nc2ccc(S(=O)(=O)N3CCC(C)CC3)cc12,100,96.1
CN(C)CCCN(C(=O)c1ccc(S(=O)(=O)N(C)Cc2ccccc2)cc1)c1nc2cc3c(cc2s1)OCO3,100,99.3
OCCN1CCN(C2CCC(c3ccc(F)cc3)c3ccc(F)cc32)CC1 (centres undefined),102,101

# From PubChem BioAssay
